Rows were chosen to be rich in hits. Some 12% of all compounds tested hit in one or more screens of this group.
JMJD2A Tudor: inhibitors of human JMJD2A Tudor domain. O75164. AlphaScreen JMJD2A-Tudor / H3K4me3 peptide binding. Potency, µM (titrated, usually from 114 µM), without a hit: at the top dose activity change, negative = inhibition, usual class: inhibitors. 4.4% of 390,000 active. AID 504339; further: on the % scale 0 is the no-effect control and ±100 the full control effect; nearly all actives have a fitted effect of over 50% in size
HP1b chromo inh: HP1-beta chromodomain-methylated histone interaction inhibition; AID 540317; 0.56% of 390,000 active; AlphaScreen HP1-beta / biotin-H3K9me3 peptide binding; Potency, µM (doses to about 114 µM), for the others: at the top dose activity change, negative = inhibition, most hits filed as inhibitors; P83916; further: nearly all actives have a fitted effect of over 70% in size
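Compound inhibition of the preformed complex between 50 nM HP1-beta and 50 nM biotinylated H3K9me3 peptide was read by AlphaScreen. Buffer was PBS pH 7.4 with 0.01% Tween-20. Incubations ran 30 min at room temperature, with 10 ug/mL donor/acceptor beads.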
PLK1 PBD block: blocks phosphopeptide binding to human PLK1 polo-box domain | P53350 | Plk1 PBD binding of FITC phosphopeptide, fluorescence polarization | Potency, µM, for inactives: max response, negative = inhibition, hits mostly inhibitors | 2.8% of 360,000 active | AID 720504; further: series mostly up to about 57 µM; on the % scale 0 is the no-effect control and ±100 the full control effect; nearly all actives have a fitted effect of over 65% in size
BAZ2B inh: inhibitors of human BAZ2B bromodomain | 4.4% of 360,000 active | AlphaScreen BAZ2B-H3K14Ac peptide displacement | Potency, µM (series often up to 114 µM), inactives show at the top dose activity change, negative = inhibition, hits mostly inhibitors | Q9UIF8; further: on the % scale 0 is the no-effect control and ±100 the full control effect; nearly all actives have a fitted effect of over 60% in size
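AlphaScreen displacement: compounds (up to 110uM) incubated 30 min at room temperature with a preformed 50 nM BAZ2B/50 nM biotinylated H3K14Ac peptide complex in PBS pH 7.4 with Tween-20. Donor and acceptor beads at 10 ug/mL final added, 20 min light-protected before reading.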
G9a block: blocks human histone lysine methyltransferase G9a; Q96KQ7; Potency, µM (top dose mostly 102 µM), without a hit: at the highest dose activity, negative = inhibition, hits mostly inhibitors; 8.8% of 350,000 active; G9a H3K9 monomethylation, AlphaScreen, 2 h; further: on the % scale 0 is the no-effect control and ±100 the full control effect; nearly all actives have a fitted effect of over 75% in size
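Compounds were preincubated with 20 nM G9a for 15 min, after which biotinylated H3K9 peptide (500 nM) and SAM (20 uM) started a 2 h room-temperature reaction. Monomethylated product was quantified by antibody-based AlphaScreen chemiluminescence.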
Sfp PPTase inh: inhibitors of Bacillus subtilis Sfp phosphopantetheinyl transferase. Q9F4F7. Biochemical Sfp PPTase activity, qHTS. Potency, µM, for the others: largest response in the series, negative = inhibition, actives largely listed as inhibitors. 3.5% of 310,000 active;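 further: the enzyme is Sfp with the accession as filed and its product quenches rhodamine fluorescence; 0% = enzyme reaction without inhibitor and -100% = no enzyme wells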
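Fluorescence-quenching assay with 15 nM Sfp, 5 uM rhodamine-CoA and 12.5 uM BHQ-2-labelled ybbR peptide in pH 7.6 Hepes/MgCl2 buffer. Enzyme was pre-incubated with compound for 15 min at room temperature. Rate was taken from the 30-min fluorescence change (525/598 nm).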
Starred values were filed as active, the others as inactive; [ ] = another dose, or the depositor's remark. The call rests on the fitted dose curve; in most records, active means well fitted curve in the direction sought with a large enough effect; inconclusive means small, poorly fitted or top-dose-only effect, or another doubt; inactive means no such curve, though single readings can be large; an effect the other way counts as inactive or inconclusive. Potency means the concentration at half of the fitted maximal effect.

What do the screens show for `O=C1COc2cc(S(=O)(=O)NCc3ccco3)c(Cl)cc2N1`?
JMJD2A Tudor: -21%; HP1b chromo inh: 24%[57 µM]; BAZ2B inh: 50µM*; G9a block: inconclusive

What do the screens show for `CNc1cc(CSC)nc(SCc2ccc(Cl)c(Cl)c2)n1`?
JMJD2A Tudor: -4%; HP1b chromo inh: 62%; PLK1 PBD block: -2%; BAZ2B inh: 6%; G9a block: 32µM*; Sfp PPTase inh: 15%

Results for C=CCOc1ccc(C(c2c(C(=O)O)[nH]c3ccccc23)c2c(C(=O)O)[nH]c3ccccc23)cc1 ?
JMJD2A Tudor: 79µM*; HP1b chromo inh: 71µM*; PLK1 PBD block: 8.4µM*; BAZ2B inh: 50µM*; G9a block: 35µM*; Sfp PPTase inh: -3%

What do the screens show for `CCc1cccc(NC(=O)Cn2c(-c3ccc(F)cc3)cc(C(C)=O)c2C)c1`?
JMJD2A Tudor: -3%; HP1b chromo inh: 12%; BAZ2B inh: 5%; G9a block: 9%[59 µM]

What do the screens show for `O=C(C1CC(=O)N(c2ccc3c(c2)OCCO3)C1)N1CCN(c2ccccc2)CC1` (centres undefined)?
JMJD2A Tudor: inconclusive; HP1b chromo inh: -17%; PLK1 PBD block: -13%; BAZ2B inh: 50µM*; G9a block: inconclusive; Sfp PPTase inh: 4%

Results for COc1ccc(S(=O)(=O)c2c(Nc3ccccc3F)sc(C(=O)c3cccc(OC)c3)c2N)cc1 ?
JMJD2A Tudor: inconclusive; HP1b chromo inh: 7%[57 µM]; BAZ2B inh: -22%; G9a block: 6%[59 µM]

How did CCOC(=O)c1cccc(NC(=O)/C=C/c2ccc3c(c2)OCO3)c1 do in these assays?
JMJD2A Tudor: 1%[57.1 µM]; HP1b chromo inh: 34%; PLK1 PBD block: -12%; BAZ2B inh: 5%; G9a block: 9%[59 µM]; Sfp PPTase inh: 79µM*

Results for O=S(NCc1ccccc1)C12CC3CC(CC(C3)C1)C2 (centres undefined) ?
JMJD2A Tudor: -14%; HP1b chromo inh: 18%; PLK1 PBD block: -26%; BAZ2B inh: 8%; G9a block: -26%[12.7 µM]; Sfp PPTase inh: 18%

Results for N#C/C(=N/Nc1ccc([N+](=O)[O-])cc1)C(=N)N1CCCCC1 ?
JMJD2A Tudor: 56µM*; HP1b chromo inh: inconclusive; PLK1 PBD block: -5%; BAZ2B inh: 35µM*; G9a block: inconclusive; Sfp PPTase inh: -15%

What do the screens show for `CCOc1ccc(CNC(=O)CSc2nnc(C)c3c(C)n(-c4ccc(Cl)cc4)nc23)cc1`?
JMJD2A Tudor: -8%; HP1b chromo inh: 39%; BAZ2B inh: 1%; G9a block: inconclusive

How did CCOC(=O)c1ccccc1NC(=O)CSc1cn(CC(=O)N2CCCCCC2)c2ccccc12 do in these assays?
JMJD2A Tudor: -4%; HP1b chromo inh: inconclusive; BAZ2B inh: -20%; G9a block: -18%[59 µM]

Results for CC(=O)Nc1c2c(nn1-c1ccc(Cl)cc1)CSC2 ?
JMJD2A Tudor: -10%; HP1b chromo inh: 43%; PLK1 PBD block: -16%; BAZ2B inh: -13%[57.1 µM]; G9a block: 23%; Sfp PPTase inh: 18%

What do the screens show for `Cc1ccccc1NC(=O)C1CC(=O)n2ncnc2N1` (centres undefined)?
JMJD2A Tudor: 7%; HP1b chromo inh: 67%; PLK1 PBD block: 4%; BAZ2B inh: -18%; G9a block: 45µM*; Sfp PPTase inh: -19%

What do the screens show for `CCOc1ccc(CNC(=O)COc2cc(=O)n(C)c3ccccc23)cc1`?
JMJD2A Tudor: -16%; HP1b chromo inh: 2%; BAZ2B inh: -10%; G9a block: 6%[59 µM]

What do the screens show for `CCOC(=O)c1c(NC(=O)CC)sc2c1CCN(Cc1ccccc1)C2`?
JMJD2A Tudor: -32%; HP1b chromo inh: 12%; PLK1 PBD block: 4%; BAZ2B inh: -5%; Sfp PPTase inh: -18%

Results for COc1cccc(NC(=O)Cn2c(=O)n(CCCCC(=O)NCc3ccccc3Cl)c(=O)c3ccccc32)c1 ?
JMJD2A Tudor: 0%; HP1b chromo inh: 24%; BAZ2B inh: 1%; G9a block: 5%[59 µM]

How did CCCCCCOC(=O)Sc1nc2ccccc2o1 do in these assays?
JMJD2A Tudor: 18%; HP1b chromo inh: 24%; PLK1 PBD block: 0%; BAZ2B inh: 87%; G9a block: inconclusive; Sfp PPTase inh: 45µM*

Results for O=C1CC(SCc2nc3ccccc3[nH]2)C(=O)N1c1cccc(Cl)c1 (centres undefined) ?
JMJD2A Tudor: -22%; HP1b chromo inh: 32%; PLK1 PBD block: -18%; BAZ2B inh: 0%; G9a block: 18µM*; Sfp PPTase inh: -1%

Results for COc1ccc(C(=O)N2CCC3(CCCN(Cc4ccccc4OC)C3)CC2)cc1 ?
G9a block: -4%[12.7 µM]; Sfp PPTase inh: 9%

What do the screens show for `O=C(c1ccc(Cl)nc1)c1cccs1`?
JMJD2A Tudor: -1%; HP1b chromo inh: -26%; PLK1 PBD block: 4%; BAZ2B inh: 9%; G9a block: 13%[12.7 µM]; Sfp PPTase inh: -1%

Results for CCc1n[nH]c(=S)n1/N=C/c1cc(Br)c(OC)cc1OC ?
JMJD2A Tudor: inconclusive; HP1b chromo inh: 20%; PLK1 PBD block: -15%; BAZ2B inh: -5%; G9a block: 2.5µM*; Sfp PPTase inh: -19%

How did CCc1ccc(N=C2NC(=O)/C(=C/c3ccc(OCC(=O)O)cc3)S2)cc1 do in these assays?
JMJD2A Tudor: inconclusive; HP1b chromo inh: 4%; PLK1 PBD block: -29%; BAZ2B inh: 50µM*; G9a block: 50µM*; Sfp PPTase inh: 15%

Results for Cc1ccc(S(=O)(=O)NN=C2C(=O)C3CCC2C3Cl)cc1 (centres undefined) ?
JMJD2A Tudor: inconclusive; HP1b chromo inh: 49%; PLK1 PBD block: -4%

How did Cc1nnc(NC(=O)c2c(-c3ccccc3)noc2C)s1 do in these assays?
JMJD2A Tudor: 0%; HP1b chromo inh: 34%; PLK1 PBD block: -6%; BAZ2B inh: -33%; G9a block: -13%[0.0925 µM]; Sfp PPTase inh: 3%

Results for CCOC(=O)c1c(NC(=O)CSc2nnc(-c3ccncc3)n2Cc2ccco2)sc(C)c1C ?
JMJD2A Tudor: inconclusive; HP1b chromo inh: -4%; PLK1 PBD block: -8%; BAZ2B inh: inconclusive; G9a block: 50µM*; Sfp PPTase inh: 1%

Results for N#Cc1cccc2c1-c1ccccc1/C2=N/NC(N)=S ?
JMJD2A Tudor: inconclusive; HP1b chromo inh: -16%; PLK1 PBD block: -11%; BAZ2B inh: inconclusive; G9a block: 89µM*; Sfp PPTase inh: -26%

Results for O=C1C(Cl)=C(NC2CCc3ccccc32)C(=O)c2ncccc21 (centres undefined) ?
Sfp PPTase inh: 45µM*

Bioassay records: PubChem, National Center for Advancing Translational Sciences (NCATS)
